High-throughput results as filed in PubChem BioAssay.
TWEAK-Fn14 inh – inhibitors of TWEAK-Fn14 signaling, primary screen, luciferase reporter cells, uHTS; AID 1159606, 2016; actives 2% (n = 360,000); TWEAK-stimulated Fn14 reporter cells, luciferase luminescence, 8 h; inhibition, % at 10 µM; in the data active means inhibition above about 50%
aSyn UTR inh – MLPCN primary screen, SNCA 5' untranslated region; actives 0.82% (n = 300,000); alpha-synuclein 5'UTR reporter, inhibitor activity; AID 1813, 2009; inhibition, % (tested at 7.5 µM); in the data active means inhibition above about 60%;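 further: H4 neuroglioblastoma cells stably carrying SNCA 5'UTR luciferase fusion; 0% = DMSO wells and 100% = positive control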
TROY signal inh – inhibitors of TROY-driven NF-kB signaling, primary screen, Q293 LMP1-TROYcd cells, NF-kB luciferase, uHTS | Q293 LMP1-TROYcd NF-kB luciferase reporter, 4 h | inhibition, % at 10 µM | actives 0.98% (n = 360,000) | AID 1347056, 2019;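 active means compounds whose plate-normalised and pattern-corrected inhibition of the luciferase reporter signal at the single screening dose is 50% or more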
TRAIL sens C8 – viability loss with TRAIL in NB7+C8 cells, primary screen, TRAIL sensitizer project, cell-based, ATPlite luminescence; inhibition (viability loss, TRAIL sensitization), % at 10 µM; actives 1% (n = 360,000);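 active means compounds causing at least 50% loss of cell viability in the single-dose screen, relative to plate controls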
HIF-2a block – HIF-2a reporter inhibitors, primary screen, luminescence, 786-0 RCC cells | 786-0 RCC cells HIF-2a reporter, luciferase luminescence, overnight | inhibition, % at 18.8 µM | actives 0.72% (n = 360,000) | AID 624352, 2012;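 active means inhibition of the luminescence signal of 40% or more relative to plate controls, in a single-dose primary screen at 18.75 µM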
HSP90 refold inh – HSP90 inhibitors, primary screen, cell lysate, luminescence; Rabbit reticulocyte lysate, luciferase refolding luminescence, 3 h; inhibition, % at 5.6 µM; AID 1789, 2009; actives 0.91% (n = 290,000);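 active means inhibition above the screen-wide mean plus 3 SD, computed separately per campaign, cut at about 16% in these data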;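 further: 0% = DMSO wells and 100% = 60 µM geldanamycin wells; inhibitors lower the luminescence because luciferase stays unfolded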
Mdm2 MdmX conf – retested Mdm2-MdmX interaction blockers, confirmation, cell-based, luminescence, single concentration, set 2. shares compounds with HIF-2a block. SaOS-2 split-luciferase Mdm2/MdmX complementation. inhibition, % at 8 µM. actives 99% (n = 740). AID 504601, 2011;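 active means mean inhibition of the luminescence signal across two replicates at or above 26 percent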
Target sequence (O15151 whole entry, looked up): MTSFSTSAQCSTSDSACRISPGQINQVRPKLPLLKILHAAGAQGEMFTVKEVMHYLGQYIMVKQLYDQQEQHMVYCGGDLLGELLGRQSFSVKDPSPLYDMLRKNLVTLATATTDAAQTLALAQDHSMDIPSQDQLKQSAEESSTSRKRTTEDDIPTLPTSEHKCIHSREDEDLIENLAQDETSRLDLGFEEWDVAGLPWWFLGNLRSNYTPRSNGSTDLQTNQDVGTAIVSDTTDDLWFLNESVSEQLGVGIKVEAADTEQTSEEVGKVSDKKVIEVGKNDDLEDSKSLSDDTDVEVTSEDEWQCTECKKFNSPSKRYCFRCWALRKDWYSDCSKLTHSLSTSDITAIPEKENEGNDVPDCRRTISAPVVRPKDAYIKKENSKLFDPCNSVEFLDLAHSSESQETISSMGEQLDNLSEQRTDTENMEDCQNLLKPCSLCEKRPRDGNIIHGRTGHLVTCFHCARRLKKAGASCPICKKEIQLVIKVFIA
Target sequence (Q00987 whole entry, looked up): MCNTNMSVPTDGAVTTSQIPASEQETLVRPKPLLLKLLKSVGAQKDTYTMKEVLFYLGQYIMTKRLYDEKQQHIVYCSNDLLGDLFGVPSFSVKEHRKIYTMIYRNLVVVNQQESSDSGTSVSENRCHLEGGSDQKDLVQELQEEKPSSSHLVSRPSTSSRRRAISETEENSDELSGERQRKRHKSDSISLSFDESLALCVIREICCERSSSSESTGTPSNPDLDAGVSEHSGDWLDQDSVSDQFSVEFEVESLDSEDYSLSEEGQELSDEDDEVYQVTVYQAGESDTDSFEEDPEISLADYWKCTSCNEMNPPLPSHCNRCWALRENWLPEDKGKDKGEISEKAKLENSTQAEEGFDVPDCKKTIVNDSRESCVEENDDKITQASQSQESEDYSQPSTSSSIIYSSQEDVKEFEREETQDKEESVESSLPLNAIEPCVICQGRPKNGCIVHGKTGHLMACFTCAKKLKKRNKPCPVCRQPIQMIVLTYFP
HIF-2a inh conf – HIF-2a reporter inhibitor retest, confirmation, luminescence, 786-0 RCC cells | shares compounds with HIF-2a block | HIF-2a luciferase reporter luminescence, overnight | inhibition, % at 18.8 µM | actives 56% (n = 1,800);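 active means mean inhibition across four replicates of at least 40 percent at the single tested concentration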
HIF-1a cs – HIF-1a luciferase reporter signal reduction – MiaPaCa-2 cells, single concentration, counter-screen for HIF-2a inhibitor project, confirmation; inhibition, % at 18.8 µM; shares compounds with HIF-2a block; AID 651589, 2012; actives 72% (n = 1,800); MiaPaCa-2 HIF-1a luciferase reporter, desferoxamine, overnight;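 active means mean inhibition of the reporter signal across four replicates at the single tested dose of 50% or more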
Numbers without * were called inactive; nt = no result given. A selection: hits, their analogues and other compounds. The true share with any hit is near 3.9%.

SMILES	TWEAK-Fn14 inh	aSyn UTR inh	TROY signal inh	TRAIL sens C8	HIF-2a block	HSP90 refold inh	HIF-2a inh conf	HIF-1a cs	others
COc1ccc(CNc2ncc(-c3ccc(F)cc3)n2C)c2ccccc12	58*	65*	1	-6	41*	10	93*	104*
O=C(CNC(=O)c1ccccc1)N/N=C/c1cc(Br)ccc1O	28	39	21	44	11	-5	nt	nt
CC(=O)NC(c1ccc(F)c(F)c1)c1nc(-c2ccc3c(c2)OCO3)cs1 (stereo not drawn)	-22	nt	-11	1	-35	nt	nt	nt
CN(C(=O)C=Cc1ccco1)c1ccccc1	8	nt	-3	-5	-33	nt	nt	nt
Cn1nnnc1SCc1ccc(C(=O)Nc2nccs2)cc1	-6	-12	-37	23	-198	-1	nt	nt
COc1ccccc1Cc1c(-c2ccco2)nc2ccc(C)cn12	4	nt	-15	42	-195	nt	nt	nt
C[C@H](NC(=O)/C=C/[C@H]1O[C@@H](n2ccc(=O)[nH]c2=O)[C@H](O)[C@@H]1O)C(=O)O	7	nt	9	11	14	nt	nt	nt
COc1ccc(S(=O)(=O)Nc2c(C(=O)O)[nH]c3ccc(OC)cc23)cc1	-2	-1	-18	-9	-29	-2	nt	nt
O=C(NC(=S)Nc1ccccc1N1CCCC1)c1ccco1	33	50	36	-28	76*	1	-8	7
CCC(=O)Nc1ccc(N2CCN(C(=O)c3cccs3)CC2)cc1	-4	15	-3	-4	14	-4	nt	nt
CC(C)(C)OC(=O)N(CCc1ccccc1)Cc1ccc(OCc2cccc(NC(=O)C3CCC3)c2)cc1	39	nt	5	7	4	nt	nt	nt
Cc1ccc(NC(=S)N(CCN2CCOCC2)Cc2cc3cc4c(cc3[nH]c2=O)OCCO4)cc1	4	11	3	-4	18	0	nt	nt
Cc1cccc(C)c1NC(=O)CN(C)CC(=O)N1CC(=O)Nc2ccccc21	10	nt	8	-10	15	nt	nt	nt
CCOC(=O)Cc1csc(NC(=S)NC(=O)c2ccc(Cl)cc2)n1	0	3	27	51*	95*	5	98*	97*
Cc1[nH]n(-c2cccc3ccccc23)c(=O)c1/C=N/NC(=O)c1cccc([N+](=O)[O-])c1	22	-2	18	13	-18	0	nt	nt
CCc1nnc(NC(=O)c2cccc(S(=O)(=O)N3CCN(C)CC3)c2)s1	16	nt	-15	-2	16	nt	nt	nt
CCC(=O)Nc1c(C#N)c2nc3ccccc3nc2n1-c1ccccc1C	-4	26	9	-6	15	1	nt	nt
O=C(NC1=C(NC2CCS(=O)(=O)C2)C(=O)c2ccccc2C1=O)c1ccccc1 (stereo not drawn)	92*	26	56*	52*	-42	3	nt	nt	Mdm2 MdmX conf=93*
CC1(C)OC(=O)C2=C(C[C@@H](C3CC3)O[C@@H]2C2CC2)O1	4	nt	4	-10	0	nt	nt	nt
CCC1CCCCN1CCCNC(=O)C1CCN(Cc2nc(-c3ccc(Cl)cc3)oc2C)CC1 (stereo not drawn)	-2	13	-51	40	16	-1	nt	nt	Mdm2 MdmX conf=102*
O=C(OCc1cc(=O)n2ccsc2n1)C1(c2ccccc2)CC1	2	nt	-9	11	-26	nt	nt	nt
CCCCCCCCCCCCCCCC(O)C[N+](C)(C)CCO (stereo not drawn)	-61	nt	2	92*	62*	nt	52*	92*
Cn1nnnc1Sc1ncnc2scc(-c3cc4ccccc4o3)c12	103*	nt	76*	38	97*	nt	96*	107*	Mdm2 MdmX conf=103*
O=C(CNc1ccc2ccccc2c1)NNC1=NCCC1	5	-19	8	4	15	9	nt	nt
Cc1cc(C)n(-c2ncc(C#N)cn2)n1	-12	11	9	-5	49*	0	4	-3
SMILES	TWEAK-Fn14 inh	aSyn UTR inh	TROY signal inh	TRAIL sens C8	HIF-2a block	HSP90 refold inh	HIF-2a inh conf	HIF-1a cs	others
COc1ccccc1CNc1ncc(-c2ccc(F)cc2)n1C	20	-17	-3	-6	-39	4	nt	nt
COc1ccc2[nH]c3c(=O)n(/N=C/[C@H]4C(C)C=C(C)CC4C)c(=O)[nH]c3c2c1 (stereo partly drawn)	7	-14	-23	27	58*	-3	-2	100*
CCOc1cc(NC(=O)CCl)c(OCC)cc1NC(=O)CCl	44	-30	8	91*	23	-1	nt	nt	Mdm2 MdmX conf=103*
O=C(/C=C/c1ccc([N+](=O)[O-])cc1)c1ccccc(=O)c1O	72*	nt	-29	39	59*	nt	91*	103*
COc1ccc2c(C(=O)NCc3ccc4c(c3)OCO4)c(-c3ccc(S(C)(=O)=O)cc3)sc2c1	-6	nt	1	16	11	nt	nt	nt
O=C(O)/C=C\C(=O)Nc1ccccc1C(=O)N1CCC(O)(c2ccc(Cl)cc2)CC1	10	nt	5	-16	11	nt	nt	nt
CCc1nnc(NC(=O)c2nc(S(=O)(=O)Cc3ccc(C)cc3)ncc2Cl)s1	95*	-52	51*	95*	50*	5	63*	108*	Mdm2 MdmX conf=103*
O=C(COC(=O)COc1ccccc1[N+](=O)[O-])NCc1ccc2c(c1)OCO2	15	nt	28	0	10	nt	nt	nt
Nc1nc2cc(S(=O)(=O)NC3=NCCCCC3)ccc2s1	-12	-15	-3	-12	41*	6	-7	-8
O=c1c(Cl)c(Cl)cnn1-c1ccccc1	91*	-29	-1	-13	94*	-3	98*	104*
C=CC[C@@H](CC(=O)N(CCO)Cc1ccccc1)C(=O)N[C@H](COC(=O)[C@@H](CC=C)Cc1ccc(F)cc1)Cc1ccccc1	19	nt	31	11	2	nt	nt	nt
Cc1ccccc1N(C(=O)c1snc(C(N)=O)c1N)C(C(=O)NC1CCCCC1)c1ccc(O)cc1 (stereo not drawn)	39	58	-7	-2	42*	-1	36	86*
Oc1ccc(/C=N/Nc2ccccc2)cc1	3	-20	-6	1	-5	2	nt	nt
